Data from PubChem BioAssay AID1159580 (chemical genetic matrix, 2015).
Hit rate of the full screen: of about 5,500 compounds, about 2,000 (36%) were called active. Not shown: some 18% with an inconclusive outcome. Rule as the data show it: active = normalized growth mostly below about 0.91 (no sharp cut-off); inconclusive = no clear call, values can overlap the other calls; inactive = mostly above about 0.92. This is one part of the list.

Assay: chemical genetic growth profiling, strain panel (AID 1159580);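 also: tested at 20 µM; growth read once vehicle control cultures reached saturation at 30 °C; 1 = growth at the plate median or of vehicle wells; lower values mean less growth of the strain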
Details: S. cerevisiae deletion strains, growth OD

Measured: normalized growth

OC(CN1CCC(Cc2ccc(F)cc2)CC1)c1ccc(Cl)cc1 (centres undefined)
inactive: locus YAL040C, strain CLN3, active compounds read low 0.991 | locus YCL061C, strain MRC1 (second series), active compounds read low 0.997 | locus YDR150W, strain NUM1, active compounds read low 0.999 | locus YDR363W, strain ESC2, active compounds read low 1.05 | locus YER002W, strain NOP16, active compounds read low 1.03 | locus YGR229C, strain SMI1, active compounds read low 1.07 | locus YJR075W, strain HOC1, active compounds read low 1.01 | locus YMR263W, strain SAP30, active compounds read low 0.992 | locus YNL128W, strain TEP1, active compounds read low 1.01 | locus YNL175C, strain NOP13, active compounds read low 1 | locus YNL197C, strain WHI3, active compounds read low 1.01 | locus YNL224C, strain SQS1, active compounds read low 1 | locus YOR083W, strain WHI5 (second series), active compounds read low 1.05 | locus YPL055C, strain LGE1, active compounds read low 1.01
